According to PubChem BioAssay (NCATS):
A number with no mark means an inactive call. Inconclusive results are not listed. Entries that show only a call come without a potency. Calls of active or inactive are those of the source. Unless noted, calls come from the whole dose curve; as a rule, active = well fitted curve in the direction sought with a large enough effect; inconclusive = small, poorly fitted or top-dose-only effect, or another doubt; inactive = no such curve, though single readings can be large; an effect the other way counts as inactive or inconclusive.

Key:
[1] = P-glycoprotein substrates identified in KB-8-5-11 adenocarcinoma cell line, qHTS therapeutic library screen (AID 1346987); note: nearly all actives have a fitted effect of over 65% in size; note: potency is the fitted concentration of half-maximal effect; for activity change, negative = cytotoxicity: series mostly up to about 44 µM
Method in brief: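 KB-8-5-11, a colchicine-selected P-gp-overexpressing KB-3-1 subline, was grown without colchicine for the assay. Cells were seeded at 500 cells/well, dosed in concentration-response and incubated 72 h at 37 degree C, 5% CO2. Viability was read by CellTiter-Glo luminescence.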

[2] = NS1 protein of Zika virus - qHTS assay to identify small molecule inhibitors in human HEK 293 cells (AID 1347053); note: series mostly up to about 46 µM; nearly all actives have a fitted effect of over 55% in size
Method in brief: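 HEK 293 cells pretreated with compound for 1 h, then infected with ZIKV MR766 (MOI 0.5) for 24 h at 37 C. NS1 detected by TR-FRET with two anti-NS1 antibodies; normalized to uninfected (0%) and infected (100%) wells.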

[3] = qHTS of pediatric cancer cell lines to identify multiple opportunities for drug repurposing: Primary screen for TC32 cells (AID 1347089); note: nearly all actives have a fitted effect of over 60% in size
Method in brief: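 Measured quantity: luminescence from CellTiter-Glo, reflecting metabolically active TC32 cells following 48 h of compound. Curves came straight from multi-point titrations, with 8 or 11 points in primary and 11 in confirmatory screening.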

[4] = qHTS assay for small molecule activators of the p53 signaling pathway (AID 651743; active = well fitted activation curve with a large enough effect in the signal ratio, not every such curve was filed as active; the % refers to the signal ratio; note: series mostly up to about 92 µM); details: HCT-116 p53RE-bla, beta-lactamase FRET ratio, 16 h; stronger effect = higher value
Method in brief: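 Read-out is fluorescence intensity from the LiveBLAzer B/G FRET substrate, added for 2 hours at room temperature after HCT-116 p53RE-bla cells had been incubated with compounds for 16 hours at 37 C.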

[5] = qHTS assay for small molecule activators of the nuclear factor-kappa B (NF-kB) signaling pathway (AID 651749; active = well fitted activation curve with a large enough effect in the signal ratio; the % refers to the signal ratio; note: series mostly up to about 77 µM); details: NF-kB-bla ME-180 cells, beta-lactamase FRET ratio, 16 h; stronger effect = higher value
Method in brief: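 Readout: beta-lactamase reporter driven by an NF-kB response element, detected fluorescently as loss of FRET. Cells were the ME-180 line, treated 16 hr at 37C with pin-transferred compound.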

[6] = qHTS assay for environmental chemicals that activate the Aryl hydrocarbon Receptor (AhR) signaling pathway (AID 651777); details: 1A2-DRE human hepatoma cells, luciferase, 24 h; activation: stronger effect = higher value; note: nearly all actives have a fitted effect of over 15% in size
Method in brief: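 Concentration–response screening used 1,200 1A2-DRE cells per well, 24 hr compound exposure (37 C, 5% CO2), and One-Glo luminescence as the AhR-driven CYP1A2 reporter signal.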

[7] = target: Peroxisome proliferator-activated receptor alpha (Homo sapiens) (UniProt Q07869); assay: qHTS assay for small molecule agonists of the peroxisome proliferator-activated receptor alpha (PPARalpha) signaling pathway (AID 651778); details: PathHunter PPARalpha complementation, chemiluminescence, 6 h; stronger effect = higher value
Sequence of Peroxisome proliferator-activated receptor alpha (Homo sapiens) (Q07869 whole entry, looked up): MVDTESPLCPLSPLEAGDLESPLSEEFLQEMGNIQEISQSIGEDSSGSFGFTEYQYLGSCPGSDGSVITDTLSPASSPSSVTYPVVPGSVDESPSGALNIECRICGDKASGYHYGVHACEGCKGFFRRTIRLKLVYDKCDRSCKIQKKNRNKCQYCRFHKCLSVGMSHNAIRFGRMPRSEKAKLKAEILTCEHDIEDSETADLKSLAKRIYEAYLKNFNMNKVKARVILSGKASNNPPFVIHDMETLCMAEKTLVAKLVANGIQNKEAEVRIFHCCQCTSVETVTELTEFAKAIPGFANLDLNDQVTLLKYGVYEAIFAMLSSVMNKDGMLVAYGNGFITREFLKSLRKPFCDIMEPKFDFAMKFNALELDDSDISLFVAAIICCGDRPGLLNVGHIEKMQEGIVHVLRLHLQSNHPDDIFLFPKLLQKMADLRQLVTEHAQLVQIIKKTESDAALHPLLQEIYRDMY
Method in brief: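 Chemiluminescence from complemented enzyme reported PPARalpha activation in cells after 6 hr of compound treatment at 37 C. The detection reagent was incubated for 60 min at room temperature, and compounds were scored as agonists.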

[8] = qHTS assay for small molecule agonists of the antioxidant response element (ARE) signaling pathway measured by Nrf2-dependant transcriptional activity (AID 720636; active = well fitted curve in the direction sought with a large enough effect in the repeat runs; an effect the other way counts as inactive or inconclusive;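 note: HepG2 cells with an ARE-driven luciferase reporter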)
Method in brief: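 Attachment 6 hr at 37 C, then compound versus DMSO vehicle for 16 hr in ARE-luc HepG2 cells (1% dialyzed FBS); luminescence recorded 30 min after ONE-Glo addition at room temperature.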

[9] = qHTS assay for small molecule agonists of the antioxidant response element (ARE) signaling pathway measured by Nrf2-dependant transcriptional activity - cell viability counter screen (AID 720653; active = well fitted curve in the direction sought with a large enough effect in the repeat runs; an effect the other way counts as inactive or inconclusive); details: ARE-bla HepG2 viability, CellTiter-Glo ATP luminescence, 16 h; stronger effect = lower value
Method in brief: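 Cytotoxicity counter screen: intracellular ATP quantified by CellTiter-Glo luminescence in the same ARE-bla HepG2 plates, after 16 h compound exposure and a 2 h beta-lactamase substrate step.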

[10] = qHTS Assay for Identifying Gametocytocidal Compounds (AID 743244);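 note: actives lower the fluorescent signal which means gametocytes are killed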; details: P. falciparum 3D7 stage III-V gametocytes, alamarBlue, 72 h; max response: stronger effect = lower value
Method in brief: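 Stage III–V gametocytes of P. falciparum 3D7 were seeded at 20,000 cells/well onto pre-dispensed compounds. After 72 h, 37 °C, 5% CO2, alamarBlue was added for another 24 h.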

[11] = qHTS assay for cell viability of HEK293 cells (AID 743288); details: ATP luminescence (CellTiter-Glo), 18 h, stronger effect = lower value; note: nearly all actives have a fitted effect of over 50% in size
Method in brief: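 The Tox21 protocol used parental HEK293 cells treated for 18 h at 37 C with compounds delivered by pintool; ATP-coupled luminescence after 30 min at room temperature gave viability.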

[12] = qHTS assay for cell viability of the p53RE-bla HCT-116 cell line (AID 743292); note: nearly all actives have a fitted effect of over 55% in size
Method in brief: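 Compound-exposed HCT-116 (p53RE-bla) cells, 4,000 per well, were kept 16 h at 37 C following a 5 h preincubation. Cell number was estimated from total ATP by CellTiter-Glo luminescence read after 30 min at room temperature.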

[13] = target: Tumor necrosis factor (Homo sapiens) (UniProt P01375); assay: qHTS assay to identify small molecules that stimulate Tumor Necrosis Factor-alpha (TNF-alpha) secretion (AID 651757; active = well fitted curve in the direction sought with a large enough effect in the signal ratio; the % refers to the signal ratio)
Sequence of Tumor necrosis factor (Homo sapiens) (P01375 whole entry, looked up): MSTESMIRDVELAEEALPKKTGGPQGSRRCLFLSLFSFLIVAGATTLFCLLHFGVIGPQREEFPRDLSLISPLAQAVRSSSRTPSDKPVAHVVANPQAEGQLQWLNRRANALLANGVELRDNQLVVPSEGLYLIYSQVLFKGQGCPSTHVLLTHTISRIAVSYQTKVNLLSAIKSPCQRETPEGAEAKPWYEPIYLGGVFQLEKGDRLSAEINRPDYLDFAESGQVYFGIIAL
Method in brief: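 THP-1 cells (3000/well) exposed to compounds 17 hrs at 37 C. Secreted TNF-alpha detected by HTRF with cryptate- and XL665-labeled anti-TNF-alpha antibodies after 3 hr at room temperature.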

[14] = target: Nuclear receptor ROR-gamma (Homo sapiens) (UniProt P51449); assay: qHTS assay for small molecule antagonists of the retinoid-related orphan receptor gamma (ROR-gamma) signaling pathway (AID 651802);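 note: luciferase reporter luminescence driven by ROR response element; series mostly up to about 92 µM; nearly all actives have a fitted effect of over 60% in size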
Sequence of Nuclear receptor ROR-gamma (Homo sapiens) (P51449 whole entry, looked up): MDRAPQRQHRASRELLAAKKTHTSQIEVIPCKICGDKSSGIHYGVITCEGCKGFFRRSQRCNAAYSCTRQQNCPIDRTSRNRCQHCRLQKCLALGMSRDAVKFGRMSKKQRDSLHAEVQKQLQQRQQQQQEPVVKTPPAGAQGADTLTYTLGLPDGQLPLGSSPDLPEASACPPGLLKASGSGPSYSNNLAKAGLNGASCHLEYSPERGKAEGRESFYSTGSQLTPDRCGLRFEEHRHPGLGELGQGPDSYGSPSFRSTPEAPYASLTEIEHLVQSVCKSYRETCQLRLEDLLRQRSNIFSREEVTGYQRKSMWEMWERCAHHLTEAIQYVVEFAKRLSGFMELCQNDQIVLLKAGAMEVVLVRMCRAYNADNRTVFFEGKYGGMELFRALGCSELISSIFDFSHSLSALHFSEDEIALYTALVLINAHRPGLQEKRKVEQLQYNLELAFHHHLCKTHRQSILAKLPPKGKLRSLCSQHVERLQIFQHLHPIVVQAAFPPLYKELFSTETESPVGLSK
Method in brief: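 CHO cells with TET-inducible ROR-gamma and RORE-luciferase reporter, dosed then doxycycline-induced. After 16 h at 37C, One-Glo luminescence read; decreased signal indicates antagonism.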

[15] = qHTS assay for small molecule antagonists of the retinoid-related orphan receptor gamma (ROR-gamma) signaling pathway - cell viability counter screen (AID 720652; active = well fitted curve in the direction sought with a large enough effect in the repeat runs; an effect the other way counts as inactive or inconclusive;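 note: series mostly up to about 92 µM; compound exposure lasted 16 hr before ATP read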)
Method in brief: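 CHO cells carrying TET-inducible ROR and RORE-luciferase reporter, plated 5 hr, then dosed with compound plus doxycycline. After 16 hr at 37 C, viability read as intracellular ATP by CellTiter-Glo luminescence.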

Structure (SMILES): O=C1CCC=CC1(O)C(=O)OCc1ccccc1O[C@@H]1O[C@H](CO)[C@@H](O)[C@H](O)[C@H]1O (stereo partly specified)
- Potency [1]: inactive

Structure (SMILES): Cc1c(C(=O)N2CCOc3ccc(-c4ccc(N)nc4)cc3C2)ccc(S(C)(=O)=O)c1F
- Potency [1]: 10.3 µM (active)

Structure (SMILES): CN(C)c1nc(NC2CCC(NC(=O)c3ccc(F)c(F)c3)CC2)nc2ccccc12 (stereo unspecified)
- Potency [1]: 20.6 µM (active)

Structure (SMILES): CNC(=O)c1ccccc1Nc1nc(Nc2ccc(N3CCNCC3)cc2)ncc1Cl
- Potency [1]: 0.461 µM (active)

Structure (SMILES): CC[C@H](CO)Nc1nc(NCc2ccc(-c3ccccn3)cc2)c2ncn(C(C)C)c2n1
- Potency [1]: 0.231 µM (active)

Structure (SMILES): NC1CCCCN(c2c(F)cc3c(=O)c(C(=O)O)cn(C4CC4)c3c2Cl)C1 (stereo unspecified)
- Potency [1]: inactive

Structure (SMILES): CC1(C)CCCC2(C)C(CO)C(CO)=CCC12 (stereo unspecified)
- Potency [1]: inactive

Structure (SMILES): CC(C)(C)c1cc(Br)cc([C@H](CC(=O)O)NC(=O)CNC(=O)c2cc(O)cc(NC3=NCC(O)CN3)c2)c1 (stereo partly specified)
- Potency [1]: inactive

Structure (SMILES): CC(C)C(NC(=O)c1ccc2ccccc2n1)C(=O)NC(CC(=O)O)C(=O)COc1c(F)cccc1F (stereo unspecified)
- Potency [1]: inactive

Structure (SMILES): Nc1nc2c(c(N3CCNCC3)n1)CCC1=C2[C@@H]2CCCC[C@@H]2O1
- Potency [1]: inactive

Structure (SMILES): CC[C@H](NC(=O)[C@H](CS(=O)(=O)CC1CC1)N[C@@H](c1ccc(F)cc1)C(F)(F)F)C(=O)C(=O)NC1CC1
- Potency [1]: inactive

Structure (SMILES): CCCCc1ccc(C(=O)Nc2cc(-c3ccc(Cl)cc3)nn2-c2ccc(Cl)cc2)cc1
- Potency [1]: inactive

Structure (SMILES): O=C(O)c1ccccc1NCCc1ccccc1
- Potency [2]: inactive
- outcome [3]: inactive

Structure (SMILES): C[C@@H]1CC[C@@]2(OC1)O[C@H]1C[C@H]3[C@@H]4CC=C5C[C@@H](O)CC[C@]5(C)[C@H]4CC[C@]3(C)[C@H]1[C@@H]2C
- Potency [1]: inactive

Structure (SMILES): O=C(O)c1c(O)c(-c2ccccc2)nc2ccccc12
- Potency [2]: inactive
- outcome [3]: inactive

Structure (SMILES): Cc1[nH]c2ccccc2c1CCNC(=O)c1ccccc1F
- Potency [1]: inactive

Structure (SMILES): CC1(O)CCCC2(C)C1CCC13CC(CO)C(CCC12)C3 (stereo unspecified)
- Potency [1]: inactive

Structure (SMILES): C=C[C@]1(C)C[C@H](O)[C@@H]2[C@H](OC(=O)[C@@H]2C)C1/C(C)=C/O[C@@H]1O[C@H](CO)[C@@H](O)[C@H](O)[C@H]1O (stereo partly specified)
- Potency [1]: inactive

Structure (SMILES): CC1(C)CCC[C@]2(C)[C@H]3CC(=O)O[C@]3(C)CC[C@@H]12
- Potency [1]: inactive

Structure (SMILES): C[C@H]1CC(=O)Nc2cccc(-c3cnn(C(C)(C)C)c3)c2N1
- Potency [1]: inactive

Structure (SMILES): N#Cc1c(Oc2ccc(F)c(NC(=O)Cc3cccc(C(F)(F)F)c3)c2)ccc2nc(NC(=O)C3CC3)sc12
- Potency [1]: 7.31 µM (active)

Structure (SMILES): CC(=O)O[C@H]1C(=O)[C@@]2(C)[C@H]([C@H](OC(=O)c3ccccc3)[C@]3(O)C[C@H](OC(=O)[C@H](O)[C@@H](NC(=O)c4ccccc4)c4ccccc4)C(C)=C1C3(C)C)[C@]1(OC(C)=O)CO[C@@H]1C[C@@H]2O
- activation [4]: 23.6%
- activation [5]: 4.74%
- activation [6]: 0.595%
- max response [7]: -1.23%
- outcome [8]: inactive
- max response [9]: -7.37%
- max response [10]: -7.34%
- max response [11]: -10.4%
- outcome [12]: inactive
- Potency [1]: 0.873 µM (active)

Structure (SMILES): CCC(C(=O)O)c1ccc(N2Cc3ccccc3C2=O)cc1 (stereo unspecified)
- Potency [2]: inactive
- outcome [3]: inactive

Structure (SMILES): CC(=O)O[C@@H]1CC(C)=C2[C@H]1[C@H](C)CC[C@H]2/C=C(\C)C(=O)O
- activation [4]: -5.82%
- activation [5]: 0.932%
- outcome [13]: inactive
- activation [6]: -0.287%
- max response [7]: -0.232%
- outcome [14]: inactive
- outcome [8]: inactive
- outcome [15]: inactive
- max response [9]: -16.1%
- max response [11]: -5.49%
- outcome [12]: inactive
- Potency [1]: inactive

Structure (SMILES): CCOCCOC(=O)/C=C/c1ccc(OC)cc1
- Potency [2]: inactive
- outcome [3]: inactive

Structure (SMILES): CC1OC(OC2C(C)OC(OC3C(O)C(CO)OC(O[C@H]4CC[C@@]5(C)C(CC[C@]6(C)C5CC=C5C7[C@@H](C)[C@H](C)CC[C@]7(C(=O)O)CC[C@]56C(=O)O)C4(C)C)C3O)C(O)C2O)C(O)C(O)C1O (stereo partly specified)
- outcome [1]: inactive [at 9.29 µM]

Structure (SMILES): C=C1CCC2C(C)(C)C(O)CCC2(C)C1CCC(C)CCOC(C)=O (stereo unspecified)
- Potency [1]: inactive

Structure (SMILES): CN(C)c1nc(NC2CCC(NCCc3ccc(Br)cc3OC(F)(F)F)CC2)nc2ccccc12 (stereo unspecified)
- Potency [1]: 4.61 µM (active)

Structure (SMILES): O=C(CCCCN1CCOCC1)Nc1ccc(-c2cccnc2)cc1
- Potency [1]: inactive

Structure (SMILES): C/C=C1\[C@H](O[C@@H]2O[C@H](CO)[C@@H](O)[C@H](O)[C@H]2O)OC=C(C(=O)OC)[C@H]1CC(=O)OC[C@H]1O[C@@H](OCCc2ccc(O)cc2)[C@H](O)[C@@H](O)[C@@H]1O
- Potency [1]: inactive

Structure (SMILES): C[C@@H]1O[C@@H](O[C@H]2[C@H](OC(=O)[C@]34CCC(C)(C)C[C@H]3C3=CCC5[C@@]6(C)C[C@H](O)[C@H](O[C@@H]7O[C@H](CO)[C@@H](O)[C@H](O)[C@H]7O)[C@@](C)(CO)C6[C@H](O)C[C@@]5(C)[C@]3(C)C[C@H]4O)OC[C@H](O)[C@@H]2O)[C@H](O)[C@H](O)[C@H]1O[C@@H]1OC[C@@H](O)[C@H](O[C@H]2OC[C@](O)(CO)[C@H]2O)[C@H]1O (stereo partly specified)
- activity change, negative = cytotoxicity [1]: 4.28% [at 9.29 µM]

Structure (SMILES): C=CC(C)(O)C(O)CC1C(C)(O)C(O)C(O)C2C(C)(C)CCCC21C (stereo unspecified)
- Potency [1]: inactive
